Assay outcomes as filed in PubChem BioAssay.
The sample as a whole holds a higher share of hits than the screen did.
Dicer processing: human Dicer pre-microRNA cleavage inhibition. Q9UPY3. cat-ELCCA pre-miR-21 Dicer processing, chemiluminescence; stronger effect = higher value. z-score at 25 µM. hit rate 6% among 47,000; in the data active means z-score above about 3, passing the limit was not always enough;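 further: higher signal means more uncleaved substrate so more Dicer inhibition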
Numbers stand for hits; i = inactive; ! = a repeat was not active.

SMILES | Dicer processing
Cc1c(C(=O)N2CCN(C)CC2)sc2ncn(CC(=O)N3CCOCC3)c(=O)c12 | i
CCn1c(NCCSc2nc3ccccc3n2C)nc2ccccc21 | i
O=C1N(c2cccc(C(F)(F)F)c2)C(=Nc2cccc(C(F)(F)F)c2)SC12CC2 | i
CC1(C)Cc2c(sc3[nH]c(=O)n(CC(=O)O)c(=O)c23)CO1 | 3.92
Cc1ccc(N2C(=O)C3CN=NC3(C)C2=O)cc1 (configuration not stated) | i
C=CCn1c2ccccc2c2nnc(SCC(=O)Nc3c(C)n(C)n(-c4ccccc4)c3=O)nc21 | i
O=C(NCc1ccc(S(=O)(=O)Nc2ccc3c(c2)OCCO3)s1)c1ccccc1 | 3.2
Cc1c(CN2CCc3ccccc3C2)sc2ccccc12 | 4.8
COC(=O)C1=C(C)NC2=C(C(=O)CC(c3ccc(OC)cc3)C2)C1c1ccc(OC)c(OC)c1 (configuration not stated) | i
CCOC(=O)c1nn(-c2ccccc2)c(=O)c2c(N)c(C#N)c(-c3ccccc3)cc12 | i
O=[N+]([O-])c1ccc2c3c(ccc(Br)c13)CC2 | 3.3
O=C1CCCc2nc3c(cc21)C(=O)CCC3 | 4
Cc1nn(-c2ccccc2)c2c1C1(C)CC(C)(O2)c2c(C)nn(-c3ccccc3)c2O1 | i
C(=N\Nc1nnc2c(n1)[nH]c1ccccc12)/c1ccc2c(c1)OCO2 | i
CCOC(=O)C1=C(C)N=C2SCCC(=O)N2C1c1ccc(F)cc1 (configuration not stated) | i
C(=C\c1ccccc1)/CN1CCN(C/C=C/c2ccccc2)CC1 | i
O=C(Nc1nc2c(s1)Cc1ccccc1-2)c1ccc(F)c(Cl)c1 | i
CCOC(=O)N1CCc2c(sc3c2C(=O)NC(c2ccc(OC)cc2)N3)C1 (configuration not stated) | i
COc1ccc(-c2nc(-c3ccc(Cl)cc3)no2)cc1 | 4.19
CC(=O)c1ccc(S(=O)(=O)NC(=O)NC2CCCCC2)cc1 | i
Nc1nc(NC(=O)CCCC(=O)O)nn1-c1ccccc1 | 16
CN(C)c1ccc(C2=Nc3cccc4cccc(c34)N2)cc1 | i
Cc1ccc(-c2cc(-c3ccccc3)c(C#N)c(N)n2)cc1 | i
CCOC(=O)c1c(NS(=O)(=O)c2ccc(OC)c(OC)c2)sc2c1CCC2 | i
Cc1ccsc1CNC(=O)Nc1ccc(OCc2ccccc2)cc1 | i
SMILES | Dicer processing
Oc1ccccc1/C=N/Nc1nnc2c(n1)[nH]c1ccccc12 | 3.4
CC1CC(C)(C)N(C(=O)Nc2ccccc2)c2ccccc21 (configuration not stated) | i
Cc1ccccc1OC1C(=O)N(Cc2ccc3c(c2)OCO3)C1c1ccc2c(c1)OCO2 (configuration not stated) | i
O=C1c2cccc3c(N4CCOCC4)ccc(c23)C(=O)N1c1cccc(O)c1 | i
Cn1c(=O)c2c(ncn2CC(=O)NCc2ccc3c(c2)OCO3)n(C)c1=O | 6.6
COC(=O)c1sc2c(c1N)CSc1ccc(Cl)cc1-2 | i
Cc1ccc(C2c3c(oc4ccccc4c3=O)C(=O)N2c2ccc(C)cn2)cc1 (configuration not stated) | 4.2
O=S1(=O)CC2=C(SCC/C2=N\Nc2c(Cl)cc(Cl)cc2Cl)c2cc(Cl)ccc21 | i
COc1ccc(C(=O)c2ccccc2O)c(O)c1 | i
COc1ccc(S(=O)(=O)N2CCSC2c2ccccc2OC)cc1 (configuration not stated) | i
O=C(COC(=O)c1ccc2cc(OC(=O)c3ccc(Cl)cc3)ccc2c1)c1ccc(Cl)cc1 | i
Cc1ccc(SCc2cc(=O)[nH]c(Nc3nc(C)c4cccc(C)c4n3)n2)cc1 | i
CCOC(CN(c1ccc(F)cc1)S(=O)(=O)c1ccc(F)cc1F)OCC | i
CC1(C)CC(=O)C2=C(C1)c1c(ccc3ccccc13)NC2c1cccc(O)c1 (configuration not stated) | i
Cc1ccc(S(=O)(=O)NNC(=O)c2cc([N+](=O)[O-])ccc2N)cc1 | i
N#Cc1nccnc1Oc1ccc(Cl)cc1 | i
CC(C)(C)C(Cc1ccccc1)C(=O)O (configuration not stated) | i
Nc1ccc(S(=O)(=O)Nc2c(F)cccc2Cl)cc1 | i
O=C1C2C(c3ccc(F)cc3)OC3(C(=O)c4ccccc4C3=O)C2C(=O)N1Cc1ccc(Cl)cc1 (configuration not stated) | i
C=CCNc1nc(C2(C)CC3(CC(COCCCCC)OC3=O)C(=O)O2)cs1 (configuration not stated) | i
O=S(=O)(Nc1cc(C(F)(F)F)cc(C(F)(F)F)c1)c1ccccn1 | i
CCOC(=O)c1cc(CC)sc1NC1=NS(=O)(=O)c2ccccc21 | i
CCCCc1[nH]nc2c1C1(CCN(C(=O)OCC)CC1)C(C#N)=C(N)O2 | i
O=C(Nc1ccccc1)c1ccc2ccccc2c1O | i
Cc1ccc(S(=O)(=O)Nc2ccc3oc4ncccc4c(=O)c3c2)cc1 | i
SMILES | Dicer processing
O=C1OC(COc2ccccc2)CN1c1ccccc1 (configuration not stated) | 3.4
CCOc1cccc(=O)c2c(C)n(CC(=O)c3ccccc3)c(C)c12 | i
Oc1ccccc1C1=NN2C(C1)c1cc(Cl)ccc1OC2c1ccsc1 (configuration not stated) | 12
O=C(Nc1ccccc1)ON=C1CC2CCCC(C1)N2Cc1cccs1 | i
CCOC(=O)c1cc(C)n(Cc2c(Cl)cccc2Cl)n1 | i
CCOC(=O)c1c(C)oc2c(Br)cc(NS(=O)(=O)c3ccc(OCC)cc3)cc12 | i
CC(=NCc1ccc(C#N)cc1)c1c(C)cc(C)cc1O | i
Nc1c(C(=O)c2ccc(F)c(F)c2)sc2nc3c(c(-c4cccs4)c12)CCCC3 | i
O=C(OCc1ccccn1)c1ccc(COc2ccc3ccccc3c2)o1 | 3.03
CC1=NN(c2ccccc2)C(C2=C(C)CCCC2(C)C)C1 (configuration not stated) | 3.23
COc1cccc(C(=O)NNc2cc(C(F)(F)F)ccn2)c1 | i
CS(=O)(=NC(=O)c1ccc2nnsc2c1)c1ccccc1 (configuration not stated) | i
COc1ccc(OC)c(C2SCCN2S(=O)(=O)c2ccc3ccccc3c2)c1 (configuration not stated) | i
CC1CC2(C)C(O)CCC2C2CCc3cc(O)ccc3C12 (configuration not stated) | i
C#CCSc1nc(O)c(CCCC)c(=O)[nH]1 | i
c1ccc2c(CN3CCN(Cc4ccncc4)CC3)c[nH]c2c1 | i
O=c1oc(-c2cccs2)nc2cccc(F)c12 | i
Cn1c(/C=C/c2ccccc2)nc2ccccc21 | 3.73
COc1ccc(-c2n[nH]c(C)c2-c2ccc(F)cc2)c(O)c1 | i
CCCc1c(C(=O)Nc2nc(-c3ccc(C)c(Cl)c3)c(C)s2)cnn1-c1ccccc1 | i
Cc1ccc(-c2nnc3c4ccccc4c(C)nn23)cc1S(=O)(=O)N1CCCC1 | 3.2
COc1cccc(C2Nc3c(C)cccc3-c3cc(C)nn32)c1O (configuration not stated) | 4.94
CCOC(=O)C1C2C=CC3(CN(c4ccc(CC)cc4)C(=O)C13)O2 (configuration not stated) | i
CCn1cc(C(=O)O)c(=O)c2cnc(N3CCN(C(=O)Nc4ccccc4)CC3)nc21 | i
Cc1ccc(-c2nc(N)sc2C)cc1 | i
NC(=O)c1sc(-c2ccccc2)cc1NS(=O)(=O)c1ccc(F)cc1 | i
